{"source": "PubChem BioAssay (EPA / NIEHS)", "note": "Active and inactive are the calls of the source. The calls were made as follows: active = hit-call score of the fitted dose curve at least 0.9, where 1 is the maximum; inactive = score below 0.9."}
{"read-out": "DNA damage-inducible transcript 3 (DDIT3), DDIT3 (gene 1649)", "experiment": "LTEA_HepaRG_DDIT3: Life Technologies and Expression Analysis (LTEA) Assay for DNA damage-inducible transcript 3 (DDIT3) using HepaRG (AID 2283488)", "details": "mRNA level, 48 h; actives raise or lower the signal", "description": "LTEA_HepaRG is a cell based, multiplexed-readout assay that uses HepaRG, a human liver cell line, with measurements taken at 48 hours after chemical dosing on a 96-well plate.LTEA_HepaRG_DDIT3 is one of 102 assay component(s) measured in the LTEA HepaRG cell culture assay. It is a marker of Oxidative Stress.Data from the assay component LTEA_HepaRG_DDIT3 was analyzed into 1 endpoint. This assay endpoint, LTEA_HepaRG_DDIT3, was analyzed with bidirectional fitting relative to DMSO as the negative control and baseline of activity. Using a type of inducible reporter, measures of mRNA induction for gain or loss-of-signal activity can be used to understand regulation of transcription factor activity. To generalize the intended target to other relatable targets, this assay endpoint is annotated to the dna binding intended target family, where the subfamily is basic leucine zipper.\nA total of 1060 chemcials from the ToxCast library were tested in eight-point concentration-response experiments. Cell culture and cytotoxicity assays were conducted at Thermo Fisher Scientific's Custom Services facility (Madison, WI). A single lot of human HepaRG cells (Thermo Fisher Scientific, Frederick, MD) was used for the cell culture experiments. 96-well format collagen type I coated plates of human HepaRG cells were prepared using established methods. Briefly, cryopreserved HepaRG cells were thawed, plated at a density of approximately 100,000 cells/well in HepaRG Thaw, Plate, and General Purpose media (HPRG770, Thermo Fisher Scientific), and incubated for 48 hours. 0.5% DMSO was selected as vehicle control to balance the requisite need of DMSO in HepaRG cultures to maintain differentiation (for example, baseline metabolism, proportions of hepatocytes vs. cholangiocytes), while enabling further hepatic receptor pathway activation (for example, PXR and CAR) in response to chemical exposure. 48 hours after plating, the culture medium was replaced with HepaRG Serum-Free Incudtion Media. Cells were exposed to each test chemical in duplicate and maintained in CO2 incubators for another 48 hours. Chemical plates were thawed to room temperature and 200x concentrations of treatment groups were prepared. 8-point conentration-reponse curves were made with the highest exposure at 100 uM, followed by half-log dilutions, all in 0.5% DMSO. Each test plate contained variouse controls, induction positive controls (1mM phenobarbital), cytotoxicity positive controls ([…] aflatoxin B1), vehicle controls (0.5% DMSO), and total lysis controls (0.5% DMSO). Cell morphology images were taken using an Essen IncuCyte FLR automated microscope, with six 96-well plates imaged in about 24 minutes. Images were captured and exported and JPEG files. Spent culture media was transfered to black-well plates for the LDH assay, and remaining media was sorted at -80 C for later use. Cells were treated with RLT buffer and frozen until shipped for gene expression analysis. Total RNA was isolated from the cell suspension in 75 uL of Buffer RLT (Qiagen, Germantown, MD 20874) by Quintiles/Expression Analysis (Durham, NC) using a custom isolation procedure. Total RNA from each plate well was transferred to a preamplification plate. Fluidigm's 96.96 Dynamic ArrayTM (Fluidigm, Amsterdam, the Netherlands) technology was used for gene expression analyses by quantitative reverse transcription polymerase chain reaction (qRT-PCR, performed by Quintiles/Expression Analysis, Durham, NC)89. Standard TaqManTM Assays (Applied Biosystems/ThermoFisher Scientific, Foster City, CA) were used to assess the expression of 93 genes selected based on their selectivity and sensitivity to important hepatic receptors known to be modulated by environmental chemicals; importance in human hepatocyte functionality; and hepatotoxicity. […]"}
{"smiles": "CCCOCC(=Nc1ccc(Cl)cc1C(F)(F)F)n1ccnc1", "AC50": "72.4 µM (active)"}
{"smiles": "CC[C@H](C)[C@H]1O[C@]2(C=C[C@@H]1C)C[C@@H]1C[C@@H](C/C=C(\\C)[C@@H](O[C@H]3C[C@H](OC)[C@@H](O[C@H]4C[C@H](OC)[C@@H](NC)[C@H](C)O4)[C@H](C)O3)[C@@H](C)/C=C/C=C3\\CO[C@@H]4[C@H](O)C(C)=C[C@@H](C(=O)O1)[C@]34O)O2", "AC50": "13.1 µM (active)"}
{"smiles": "C#CCC1=C(C)C(OC(=O)C2C(C=C(C)C)C2(C)C)CC1=O", "note": "(stereo not given)", "outcome": "inactive"}
{"smiles": "C=C(C)[C@H]1Cc2c(ccc3c2O[C@@H]2COc4cc(OC)c(OC)cc4[C@@H]2C3=O)O1", "AC50": "1.27 µM (active)"}
{"smiles": "CC(=NC#N)N(C)Cc1ccc(Cl)nc1", "outcome": "inactive"}
{"smiles": "FC(F)C(F)(F)OCC(Cn1cncn1)c1ccc(Cl)cc1Cl", "note": "(stereo not given)", "AC50": "28.7 µM (active)"}
{"smiles": "CNC(=O)Oc1cccc2c1OC(C)(C)O2", "outcome": "inactive"}
{"smiles": "C[N+]1(C)CCCCC1", "outcome": "inactive"}
{"smiles": "CCOP(=S)(OCC)Oc1ccc2c(C)c(Cl)c(=O)oc2c1", "AC50": "80.3 µM (active)"}
{"smiles": "CCc1cnc(C2=NC(C)(C(C)C)C(=O)N2)c(C(=O)O)c1", "note": "(stereo not given)", "outcome": "inactive"}
{"smiles": "Cc1ccn2nc(S(=O)(=O)Nc3c(F)cccc3F)nc2n1", "outcome": "inactive"}
{"smiles": "CCCCOC(=O)c1ccccc1C(=O)O", "outcome": "inactive"}
{"smiles": "CC1=NNC(=O)N(/N=C/c2cccnc2)C1", "outcome": "inactive"}
{"smiles": "CCCCN(CC)c1c([N+](=O)[O-])cc(C(F)(F)F)cc1[N+](=O)[O-]", "outcome": "inactive"}
{"smiles": "CCCCSP(=O)(SCCCC)SCCCC", "AC50": "76 µM (active)"}
{"smiles": "CC(Oc1cccc(Cl)c1)C(=O)O", "note": "(stereo not given)", "outcome": "inactive"}
{"smiles": "O=C(O)c1cc(Oc2ccc(C(F)(F)F)cc2Cl)ccc1[N+](=O)[O-]", "outcome": "inactive"}
{"smiles": "CNC(=O)ON=C(C)SC", "outcome": "inactive"}
{"smiles": "COP(=O)(OC)SCn1c(=O)oc2cc(Cl)cnc21", "outcome": "inactive"}
{"smiles": "CCOP(=S)(OCC)OC(Cl)C(Cl)(Cl)Cl", "note": "(stereo not given)", "outcome": "inactive"}
{"smiles": "CCC(=O)Nc1ccc(Cl)c(Cl)c1", "outcome": "inactive"}
{"smiles": "CCCCOC(=O)[C@@H](C)Oc1ccc(Oc2ccc(C#N)cc2F)cc1", "outcome": "inactive"}
{"smiles": "CCOP(=S)(OCC)Oc1ccc([N+](=O)[O-])cc1", "outcome": "inactive"}
{"smiles": "COc1ccc(C(=CC(=O)N2CCOCC2)c2ccc(Cl)cc2)cc1OC", "outcome": "inactive"}
{"smiles": "CC(C1CC1)C(O)(Cn1cncn1)c1ccc(Cl)cc1", "note": "(stereo not given)", "AC50": "72.3 µM (active)"}
{"smiles": "CC(C)[C@H](C(=O)O[C@H](C#N)c1cccc(Oc2ccccc2)c1)c1ccc(Cl)cc1", "outcome": "inactive"}
{"smiles": "CCNc1nc(Cl)nc(NC(C)(C)C#N)n1", "outcome": "inactive"}
{"smiles": "CNC(=O)ON=C(SC)C(=O)N(C)C", "outcome": "inactive"}
{"smiles": "CC(C)=CC1C(C(=O)OCN2C(=O)C3=C(CCCC3)C2=O)C1(C)C", "note": "(stereo not given)", "outcome": "inactive"}
{"smiles": "CCOP(=O)(OCC)Oc1cc(C)nc(C(C)C)n1", "outcome": "inactive"}
{"smiles": "CCc1cccc(C)c1N(C(=O)CCl)C(C)COC", "note": "(stereo not given)", "outcome": "inactive"}
{"smiles": "CCCSP(=O)(OCC)Oc1ccc(Br)cc1Cl", "note": "(stereo not given)", "outcome": "inactive"}
{"smiles": "CCC(=NOC/C=C/Cl)C1=C(O)CC(C2CCOCC2)CC1=O", "note": "(stereo not given)", "outcome": "inactive"}
{"smiles": "Nc1c(Cl)cc([N+](=O)[O-])cc1Cl", "AC50": "35.1 µM (active)"}
{"smiles": "C[Si](Cn1cncn1)(c1ccc(F)cc1)c1ccc(F)cc1", "AC50": "31.9 µM (active)"}
{"smiles": "O=[N+]([O-])c1cc(C(F)(F)F)c(Cl)c([N+](=O)[O-])c1Nc1ncc(C(F)(F)F)cc1Cl", "outcome": "inactive"}
{"smiles": "CSC1=N[C@@](C)(c2ccccc2)C(=O)N1Nc1ccccc1", "AC50": "28 µM (active)"}
{"smiles": "CCCOc1nn(C(=O)NS(=O)(=O)c2ccccc2C(=O)OC)c(=O)n1C", "outcome": "inactive"}
{"smiles": "S=C1NCCN1", "outcome": "inactive"}
{"smiles": "C#CC(C)(C)NC(=O)c1cc(Cl)cc(Cl)c1", "outcome": "inactive"}
